# Measurements as given in PubChem BioAssay (Tox21).
# Inconclusive results are not listed. Where a call stands in place of a potency, no number is given. A number with no mark means an inactive call. Calls of active or inactive are those of the source. Calls come from the whole dose curve.
# Biological target: D(2) dopamine receptor (Homo sapiens) (UniProt P14416)
# Assay: Dopamine D2 receptor (DRD2) small molecule agonists, cell-based qHTS assay (AID 1963594); note: nearly all actives have a fitted effect of over 35% in size
# Details: HEK293-DRD2 cAMP HTRF, agonist mode, 30 min; series mostly up to 92.4 µM
# Excerpt: National Center for Advancing Translational Sciences [NCATS]
# Division of Preclinical Innovation [DPI]
# U.S. Environmental Protection Agency [EPA]
# National Institutes of Environmental Health Sciences [NIEHS]
# National Toxicology Program [NTP]
# U.S. Food and Drug Administration [FDA]
# DRD2 is the D2 subtype of the dopamine receptor, which is coupled to Gi subtype of G protein-coupled receptor. This G protein-coupled receptor inhibits adenylyl cyclase activity. The DRD2-HEK293 cell line stably expressing D2 dopamine receptor can be used for screening agonists and antagonists of interactions between D2 and its ligands. The Hek293-DRD2 cAMP assay is based on HTRF technology. It measures changes of cAMP accumulation in response to Gi coupled GPCR activation or inhibition.
# Tox21 Assay Protocol Summary:
# DRD2-Hek293 cells were dispensed at 600 cells/3uL/well in 1536-well white plates using a Multidrop Dispenser. After the assay plates were incubated at a 37 C/5% CO2 incubator for 24 h, 1 uL of Ro20-1724 at final concentration of 0.1 mM was transferred to the assay plate by a Flying Reagent Dispenser. Following Ro20-1724 addition, 23 nL of compound dissolved in DMSO, positive controls or DMSO only was added to the assay plates via Wako pintool station. The assay plates were incubated at room temperature for 10 min. Next, 1 uL of NKH477 at 200nM was added into the plates. After the assay plates were incubated at room temperature for an additional 30 min, 2.5 ul/well of cAMP-d2 and 2.5 ul/well of anti-cAMP-cryptate were added respectively into the assay plates using a Flying Reagent Dispenser. The plates were incubated at room temperature for 1 h. The fluorescence intensity in the plates was measured at 340 nm excitation and 665 & 620 nm emission by an Envision plate reader.
# Potency is the fitted concentration of half-maximal effect.
# Chain of D(2) dopamine receptor (Homo sapiens) (P14416 whole entry, looked up): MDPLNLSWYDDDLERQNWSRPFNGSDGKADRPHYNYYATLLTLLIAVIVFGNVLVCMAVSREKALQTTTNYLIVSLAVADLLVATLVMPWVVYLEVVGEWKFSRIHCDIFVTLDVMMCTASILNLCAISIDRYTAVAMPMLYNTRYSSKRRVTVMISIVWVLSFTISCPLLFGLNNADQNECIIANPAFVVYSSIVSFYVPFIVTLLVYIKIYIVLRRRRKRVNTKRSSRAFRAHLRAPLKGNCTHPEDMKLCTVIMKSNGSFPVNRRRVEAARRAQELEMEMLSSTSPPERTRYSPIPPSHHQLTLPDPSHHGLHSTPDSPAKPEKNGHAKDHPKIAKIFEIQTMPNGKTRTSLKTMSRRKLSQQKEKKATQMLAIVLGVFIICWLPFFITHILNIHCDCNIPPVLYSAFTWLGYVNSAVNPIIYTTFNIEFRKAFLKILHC
Structure (SMILES),Potency,activation
C[N+](C)(C)CCOC(=O)CCC(=O)OCC[N+](C)(C)C,inactive,
O=C1c2ccccc2S(=O)(=O)N1CCCCN1CCN(c2ncccn2)CC1,2.76 µM (active),
C=CC(C)(CCC=C(C)C)OC(=O)C(C)C (stereo not given),inactive,
c1ccc(CCNc2nc(-c3ccccc3)cs2)cc1,inactive,
C=C[Si](C)(C)O[Si](C)(C)C=C,inactive,
C[Si](NC1CCCCC1)(NC1CCCCC1)NC1CCCCC1,inactive,
O=C(O)CCCC[P+](c1ccccc1)(c1ccccc1)c1ccccc1,inactive,
NC(=O)NC(=O)Cc1ccccc1,inactive,
c1cc[nH]c1,inactive,
OCCC(O)CO (stereo not given),inactive,
CC(=O)c1ccc2ccc3ccccc3c2c1,inactive,
CCn1nc(Cc2ccccc2)cc1C1CCN(C[C@H]2C[C@H](N(C)[C@@H](C(=O)O)C(C)C)C[C@@H]2c2cccc(F)c2)CC1,inactive,
CCOC(=O)C(=O)c1csc(NC=O)n1,inactive,
C[N+]1(CC2COC(c3ccccc3)(c3ccccc3)O2)CCCCC1 (stereo not given),,-6.08% [at 19 µM]
O=C(CO)[C@@H](O)[C@H](O)[C@H](O)CO,inactive,
c1ccc(CNCCNCc2ccccc2)cc1,inactive,
C=C[C@@H](C)CCC=C(C)C,inactive,
CO[Si](CCCS)(OC)OC,inactive,
O=C(O)c1ccc(Cl)c(Cl)c1,inactive,
CC(=O)[C@H]1CC[C@H]2[C@@H]3C=CC4=CC(=O)CC[C@@]4(C)[C@@H]3CC[C@]12C,inactive,

Structure (SMILES),Potency,activation
Cc1c(C)c2c(c(C)c1O)CC[C@@](C)(CCC[C@H](C)CCC[C@H](C)CCCC(C)C)O2,inactive,
CO[C@@H]1[C@H](OC(=O)/C=C/C=C/C=C/C=C/C(=O)O)CC[C@]2(CO2)[C@H]1[C@@]1(C)O[C@@H]1CC=C(C)C,inactive,
O=C(CCc1ccc(O)cc1)c1c(O)cc(O)cc1O,inactive,
C[C@H](CCC(=O)O)[C@H]1CC[C@H]2[C@@H]3[C@H](O)C[C@@H]4C[C@H](O)CC[C@]4(C)[C@H]3C[C@H](O)[C@]12C,inactive,
COc1c(Br)cc(Br)c(C)c1Br,inactive,
C=CC/C=C/C/C=C/C/C=C/C,inactive,
COc1ccc(OC)c(NC(=O)CC(C)=O)c1,inactive,
C[C@]12C=CC(=O)C=C1[C@@H](F)C[C@@H]1[C@@H]2[C@@H](O)C[C@@]2(C)[C@H]1CC[C@]2(O)C(=O)CO,inactive,
[O-][n+]1cccc(/C(Cl)=N/OC[C@@H](O)CN2CCCCC2)c1,inactive,
CSSc1ccoc1C,inactive,
CN1C(=O)OC(C)(C)C1=O,inactive,
CC[C@H](NC(=O)c1cc(F)ccc1NS(=O)(=O)c1cccc2cccnc12)c1ccccc1,inactive,
O=C(O)c1cc(-c2ccc(F)cc2F)ccc1O,inactive,
COC(C)(OC)OC,inactive,
C#CCN[C@@H]1CCc2ccccc21,inactive,
CCN(CC)CCNC(=O)c1cc(Br)c(N)cc1OC,inactive,
C=C(C)CCCC(C)CCO (stereo not given),inactive,
CCc1cccc(CC)c1N(COC)C(=O)CS(=O)(=O)O,inactive,
O=C(OCC(COC(=O)c1ccccc1)(COC(=O)c1ccccc1)COC(=O)c1ccccc1)c1ccccc1,inactive,
Cc1ccc(O)cn1,inactive,
